Data on 28 molecules can be found in PubChem BioAssay (EPA / NIEHS).

Calls of active or inactive are those of the source. How the source made its calls: active means hit-call score of the fitted dose curve at least 0.9, where 1 is the maximum; inactive means score below 0.9.

Read-out in one assay: not listed separately
Put plainly: BSK_CASM3C_Proliferation: Cell Proliferation Assessment in the BioMAP Diversity Plus: CASM3C Assay (AID 2283047).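 Further: sulforhodamine B total protein stain as relative cell number at 560 nm; sub-confluent cells exposed 48 h before staining; fitted both ways against DMSO so gain or loss of cell number.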 Particulars: primary human coronary artery smooth muscle cells.
Consider `CC(C)CC(C)O` (stereo unspecified), for which the outcome was inactive.

Turning to `CCN(CC)C(=S)SSC(=S)N(CC)CC`, the concentration at half-maximal activity (AC50) was 12.8 µM (active).

As for `FC(F)C(F)(F)COCC1CO1` (stereo unspecified), the result was inactive.

Regarding `OCCC(F)(F)C(F)(F)C(F)(F)C(F)(F)F`, the outcome was inactive.

Regarding `CCCCN1C(=O)[C@@H]([C@H](O)C2CCCCC2)NC(=O)C12CCN(Cc1ccc(Oc3ccc(C(=O)O)cc3)cc1)CC2`, the AC50 was 18.3 µM (active).

For `NC(=O)N1c2ccccc2C=Cc2ccccc21`, the outcome was inactive.

Take `CC(C)c1nnc2ccc(-c3ocnc3-c3cc(F)ccc3F)cn12`: the outcome was inactive.

Take `O=S(=O)(O)CCC(F)(F)C(F)(F)C(F)(F)C(F)(F)C(F)(F)C(F)(F)F`: the result was inactive.

In the case of `FC(F)=C(F)C(F)(F)C(F)(F)C(F)(F)C(F)(F)C(F)(F)C(F)(F)F`, the outcome was inactive.

Turning to `Cc1ccc(S(=O)(=O)NC(=O)NN2CCCCCC2)cc1`, the result was inactive.

Regarding `NC(N)=O`, the outcome was inactive.

As to `CC[C@H](C)C(=O)O[C@H]1C[C@H](O)C=C2C=C[C@H](C)[C@H](CC[C@@H](O)C[C@@H](O)CC(=O)O)[C@H]21`, the outcome was inactive.

With `CCCCCCCCN(C)C`, the result was inactive.

As to `FC(F)(F)C(F)(F)C(F)(F)C(F)(F)C(F)(F)C(F)(F)I`, the result was inactive.

On to `O=S(=O)(O)c1ccc(N=Nc2c(O)ccc3cc(S(=O)(=O)O)ccc23)cc1`, for which the result was inactive.

As to `CCCCCCOC(=O)CC(CC(=O)OCCCCCC)(OC(=O)CCC)C(=O)OCCCCCC`, the outcome was inactive.

As to `c1ccc2ncccc2c1`, the outcome was inactive.

As to `OC[C@H]1O[C@@](CO)(O[C@H]2O[C@H](CO)[C@@H](O)[C@H](O)[C@H]2O)[C@@H](O)[C@@H]1O`, the result was inactive.

On to `C[C@@H](Oc1ccc(CNC(=O)c2cccnc2Oc2ccc3c(c2)OCO3)c(F)c1)C(=O)O`, for which the result was inactive.

For `Nc1ccn([C@@H]2O[C@H](CO)[C@@H](O)[C@@H]2O)c(=O)n1`, the AC50 is 0.148 µM (active).

Regarding `CCCCCCCCCCCCCCCCOS(=O)(=O)O`, the result was inactive.

With `CC(C)CCCCCCOC(=O)C1CCCCC1C(=O)OCCCCCCC(C)C` (stereo unspecified), the outcome was inactive.

Consider `O=C(O)[C@H](O)[C@@H](O)C(=O)O`, for which the result was inactive.

Consider `O=c1[nH]cnc2c1ncn2[C@H]1CC[C@@H](CO)O1`, for which the result was inactive.

With `OCC(CO)(CO)CO`, the outcome was inactive.

Take `O=C(O)c1cccc(C(=O)O)c1`: the result was inactive.

As for `OC[C@H]1O[C@@H]2O[C@H]3[C@H](O)[C@@H](O)[C@@H](O[C@H]4[C@H](O)[C@@H](O)[C@@H](O[C@H]5[C@H](O)[C@@H](O)[C@@H](O[C@H]6[C@H](O)[C@@H](O)[C@@H](O[C@H]7[C@H](O)[C@@H](O)[C@@H](O[C@H]1[C@H](O)[C@H]2O)O[C@@H]7CO)O[C@@H]6CO)O[C@@H]5CO)O[C@@H]4CO)O[C@@H]3CO`, the outcome was inactive.

Take `CCOC(N)=O`: the result was inactive.

Read-out in the next assay: Monokine induced gamma interferon (MIG), CXCL9 (gene 4283)
Description: BSK_CASM3C_MIG: BioMAP Diversity Plus: CASM3C Assay for Monokine induced gamma interferon (MIG) Biomarker Activity (AID 2283048).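 Further: MIG protein level measured by ELISA.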 Particulars: primary human coronary artery smooth muscle cells; actives raise or lower the signal.
In the case of `CC(C)CC(C)O` (stereo unspecified), the outcome was inactive.

Turning to `CCN(CC)C(=S)SSC(=S)N(CC)CC`, the concentration at half-maximal activity (AC50) was 33.3 µM (active).

On to `FC(F)C(F)(F)COCC1CO1` (stereo unspecified), for which the outcome was inactive.

`OCCC(F)(F)C(F)(F)C(F)(F)C(F)(F)F`: the outcome was inactive.

Turning to `CCCCN1C(=O)[C@@H]([C@H](O)C2CCCCC2)NC(=O)C12CCN(Cc1ccc(Oc3ccc(C(=O)O)cc3)cc1)CC2`, the outcome was inactive.

Turning to `NC(=O)N1c2ccccc2C=Cc2ccccc21`, the outcome was inactive.

`CC(C)c1nnc2ccc(-c3ocnc3-c3cc(F)ccc3F)cn12`: the outcome was inactive.

Consider `O=S(=O)(O)CCC(F)(F)C(F)(F)C(F)(F)C(F)(F)C(F)(F)C(F)(F)F`, for which the result was inactive.

With `FC(F)=C(F)C(F)(F)C(F)(F)C(F)(F)C(F)(F)C(F)(F)C(F)(F)F`, the outcome was inactive.

For the molecule `Cc1ccc(S(=O)(=O)NC(=O)NN2CCCCCC2)cc1`, the result was inactive.

Take `NC(N)=O`: the result was inactive.

`CC[C@H](C)C(=O)O[C@H]1C[C@H](O)C=C2C=C[C@H](C)[C@H](CC[C@@H](O)C[C@@H](O)CC(=O)O)[C@H]21`: the outcome was inactive.

As for `CCCCCCCCN(C)C`, the result was inactive.

Regarding `FC(F)(F)C(F)(F)C(F)(F)C(F)(F)C(F)(F)C(F)(F)I`, the result was inactive.

Regarding `O=S(=O)(O)c1ccc(N=Nc2c(O)ccc3cc(S(=O)(=O)O)ccc23)cc1`, the result was inactive.

In the case of `CCCCCCOC(=O)CC(CC(=O)OCCCCCC)(OC(=O)CCC)C(=O)OCCCCCC`, the result was inactive.

For `c1ccc2ncccc2c1`, the outcome was inactive.

With `OC[C@H]1O[C@@](CO)(O[C@H]2O[C@H](CO)[C@@H](O)[C@H](O)[C@H]2O)[C@@H](O)[C@@H]1O`, the outcome was inactive.

For `C[C@@H](Oc1ccc(CNC(=O)c2cccnc2Oc2ccc3c(c2)OCO3)c(F)c1)C(=O)O`, the outcome was inactive.

As to `Nc1ccn([C@@H]2O[C@H](CO)[C@@H](O)[C@@H]2O)c(=O)n1`, the outcome was inactive.

Regarding `CCCCCCCCCCCCCCCCOS(=O)(=O)O`, the outcome was inactive.

As to `CC(C)CCCCCCOC(=O)C1CCCCC1C(=O)OCCCCCCC(C)C` (stereo unspecified), the result was inactive.

For `O=C(O)[C@H](O)[C@@H](O)C(=O)O`, the outcome was inactive.

In the case of `O=c1[nH]cnc2c1ncn2[C@H]1CC[C@@H](CO)O1`, the outcome was inactive.

On to `OCC(CO)(CO)CO`, for which the result was inactive.

For `O=C(O)c1cccc(C(=O)O)c1`, the outcome was inactive.

For the molecule `OC[C@H]1O[C@@H]2O[C@H]3[C@H](O)[C@@H](O)[C@@H](O[C@H]4[C@H](O)[C@@H](O)[C@@H](O[C@H]5[C@H](O)[C@@H](O)[C@@H](O[C@H]6[C@H](O)[C@@H](O)[C@@H](O[C@H]7[C@H](O)[C@@H](O)[C@@H](O[C@H]1[C@H](O)[C@H]2O)O[C@@H]7CO)O[C@@H]6CO)O[C@@H]5CO)O[C@@H]4CO)O[C@@H]3CO`, the outcome was inactive.

As for `CCOC(N)=O`, the outcome was inactive.

As a reminder, the AC50 is the midpoint of the concentration-response curve, whichever way the signal moves.
